Shown are actives, neighbours in structure and some others; about 21% of the full set was active somewhere.
DT40 TDP1 CPT: qHTS for Inhibitors of human tyrosyl-DNA phosphodiesterase 1 (TDP1): qHTS in cells in presence of CPT; chicken DT40 Tdp1-/-;hTDP1 cells + 20 nM CPT, ATP luminescence, 48 h; Potency, µM (top dose mostly 46.2 µM), for the others: at the top dose activity change, negative = growth inhibition, actives largely listed as inhibitors; actives 12% (n = 420,000); AID 686979, 2013; also: potency is read from the fitted curve at half-maximal effect; nearly all actives have a fitted effect of over 55% in size
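Chicken DT40 Tdp1-/- cells stably complemented with human TDP1 were seeded at 400 cells/well in medium containing 20 nM camptothecin, exposed to pin-transferred compounds, and grown at 37 °C for at least 48 hr. Viability was read as ATP luminescence.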
DT40 TDP1 no CPT: qHTS for Inhibitors of human tyrosyl-DNA phosphodiesterase 1 (TDP1): qHTS in cells in absence of CPT | DT40 Tdp1-/- hTDP1 cells, no CPT, ATP luminescence, 48 h | Potency, µM (top dose mostly 46.2 µM), for the others: at the top dose activity change, negative = growth inhibition, actives largely listed as inhibitors | actives 15% (n = 420,000); also: potency is read from the fitted curve at half-maximal effect; nearly all actives have a fitted effect of over 55% in size
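Chicken DT40 Tdp1-/- cells stably complemented with human TDP1 were seeded at 400 cells/well with DMSO in place of 20 nM camptothecin. After compound pinning, cells grew at least 48 hr at 37 °C; viability read by CellTiter-Glo luminescence.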
RORg inh: qHTS for inhibitors of ROR gamma transcriptional activity; Drosophila S2 Gal4-RORgamma UAS-luciferase reporter, 20 h; Nuclear receptor ROR-gamma (Mus musculus), P51450; actives 5.4% (n = 310,000); AID 2551, 2010; Potency, µM (titrated, usually from 53.6 µM), inactives show top-dose activity change, negative = inhibition, hits mostly inhibitors; also: potency is read from the fitted curve at half-maximal effect; nearly all actives have a fitted effect of over 60% in size
Target sequence (P51450 whole entry, looked up, the tested form may be a part): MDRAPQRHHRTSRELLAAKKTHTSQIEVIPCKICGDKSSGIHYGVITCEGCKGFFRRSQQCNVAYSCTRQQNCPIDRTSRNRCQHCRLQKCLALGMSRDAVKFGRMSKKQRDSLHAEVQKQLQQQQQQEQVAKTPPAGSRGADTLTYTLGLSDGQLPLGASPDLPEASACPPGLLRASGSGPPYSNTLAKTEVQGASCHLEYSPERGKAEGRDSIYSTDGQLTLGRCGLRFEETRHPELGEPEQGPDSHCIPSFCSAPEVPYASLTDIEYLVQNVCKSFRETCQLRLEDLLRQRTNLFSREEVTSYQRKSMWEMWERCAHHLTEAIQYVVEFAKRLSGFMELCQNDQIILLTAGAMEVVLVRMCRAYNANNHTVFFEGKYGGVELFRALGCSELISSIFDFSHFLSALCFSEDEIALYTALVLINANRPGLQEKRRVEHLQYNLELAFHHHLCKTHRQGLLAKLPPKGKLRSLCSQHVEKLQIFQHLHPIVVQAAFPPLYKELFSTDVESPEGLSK
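A Gal4/UAS one-hybrid system in insect cells: metallothionein-promoter Gal4–ROR gamma fusion plus Photinus luciferase reporter. Copper sulfate 700 uM final, 20 hr ambient incubation, luminescent detection after 10 min with reagent.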
IL1B secr inh: qHTS for Inhibitors of Inflammasome Signaling: IL-1-beta AlphaLISA Primary Screen. THP-1 LPS/ATP IL-1B secretion, AlphaLISA, 16 h; stronger effect = lower value. activity change, % at 57.5 µM. actives 4.7% (n = 360,000). AID 743279, 2014; in the data active = activity change below about -50%; inconclusive = mostly about -30% to -49%
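Secreted IL-1B measured by AlphaLISA bead assay after 16 h compound exposure of THP-1 cells; compounds (final up to 57.5 uM) added 1 h before LPS (250 ng/mL) and ATP (1.25 mM) stimulation; lower signal means less secretion.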
ELG1 DNA repair: qHTS screen for small molecules that inhibit ELG1-dependent DNA repair in human embryonic kidney (HEK293T) cells expressing luciferase-tagged ELG1; actives 2.3% (n = 330,000); AID 504467, 2011; Potency, µM (titrated, usually from 46.1 µM), for the others: top-dose activity change, negative = inhibition, usual class: inhibitors; HEK293T ELG1-luciferase reporter, luminescence, 16 h; DNA damage induced by 5-fluorouridine; also: potency is read from the fitted curve at half-maximal effect; nearly all actives have a fitted effect of over 55% in size
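Quantitative HTS, concentration-response format. 2,000 cells/well co-treated with 5-fluorouridine and compound, 16 hr in 5% CO2 at 37 °C; ONE-Glo luminescence read after 30 min.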
VP16 counter: VP16 counterscreen qHTS for inhibitors of ROR gamma transcriptional activity; Drosophila S2 Gal4-VP16 UAS-luciferase, luminescence, 20 h; Potency, µM (highest dose often 53.6 µM), for inactives: top-dose activity, negative = inhibition, actives largely listed as inhibitors; actives 3.5% (n = 310,000); AID 2546, 2010;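 also: Gal4-VP16 expression switched on by copper sulfate through the metallothionein promoter; potency is read from the fitted curve at half-maximal effect; nearly all actives have a fitted effect of over 50% in size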
Starred values were filed as active, the others as inactive; [ ] = another dose, or the depositor's remark. Unless noted, calls follow the shape of the dose curve; as a rule, active = well fitted curve in the direction sought with a large enough effect; inconclusive = small, poorly fitted or top-dose-only effect, or another doubt; inactive = no such curve, though single readings can be large; an effect the other way counts as inactive or inconclusive. % is scaled to controls: 0 for no effect and ±100 for the full control effect.

COc1ccc(CN2CCNC(=O)C2CC(=O)N2CCCCO2)cc1OC (stereo not given) was read as DT40 TDP1 CPT 4%, DT40 TDP1 no CPT 12%, RORg inh 7%, IL1B secr inh 15, ELG1 DNA repair 0% and VP16 counter 13%.
For COc1ccc([C@H]2C[C@H](n3cc(-c4ccc(F)cc4)nn3)[C@@H](O)CN2CC2CCCCC2)cc1 the results were DT40 TDP1 CPT inconclusive, DT40 TDP1 no CPT inconclusive and IL1B secr inh -10.
`CCN(CC)C(=O)Cn1cc(S(=O)(=O)CC(=O)Nc2ccccc2F)c2ccccc21` gave DT40 TDP1 CPT -4%, DT40 TDP1 no CPT -8% and IL1B secr inh -3.
CC/C=C/C(=O)N1CC2(CC(c3cccc(NC(=O)CC(c4ccccc4)c4ccccc4)c3)=NO2)C[C@@H]1C(N)=O (stereo not given in full) was read as DT40 TDP1 CPT -86%, DT40 TDP1 no CPT 16µM*, RORg inh 19%, IL1B secr inh inconclusive, ELG1 DNA repair inconclusive and VP16 counter 3%.
Screening CCC(=O)N1CCCc2cc(S(=O)(=O)Nc3ccc(C)c(C)c3)ccc21 returned DT40 TDP1 CPT 23µM* and DT40 TDP1 no CPT 18µM*.
For COc1cccc(NC(=O)/C(C#N)=C\c2cn(Cc3ccc(C)cc3)c3ccccc23)c1 the results were DT40 TDP1 CPT 10µM* and DT40 TDP1 no CPT 5.8µM*.
CCc1ccc(C2=NNC(=Nc3cccc(S(=O)(=O)N(C)C)c3)SC2)cc1 was read as DT40 TDP1 CPT 21µM*, DT40 TDP1 no CPT 18µM*, RORg inh inconclusive, IL1B secr inh -70*, ELG1 DNA repair inconclusive and VP16 counter -12%.
`O=C(NCc1ccco1)C(C(=O)c1ccccc1)n1ccccc1=O` (stereo not given) gave DT40 TDP1 CPT 0%, DT40 TDP1 no CPT inconclusive, RORg inh -2%[10 µM], IL1B secr inh -1, ELG1 DNA repair 9% and VP16 counter -2%.
Screening CCN(C(=O)COC(=O)c1nn(-c2ccccc2)c(=O)c2ccccc12)C1CCS(=O)(=O)C1 (stereo not given) returned DT40 TDP1 CPT -11%, DT40 TDP1 no CPT -7%, RORg inh -8%, IL1B secr inh -3, ELG1 DNA repair 15% and VP16 counter -5%.
`COC(=O)CC1Oc2ccc(C)cc2NC1=O` (stereo not given) gave DT40 TDP1 CPT -2%, DT40 TDP1 no CPT 5%, RORg inh 19%, IL1B secr inh 23, ELG1 DNA repair 13% and VP16 counter 17%.
For COc1cc([C@@H]2C[C@H]3CN(c4ccccc4)C(=O)[C@]34CCCN24)cc(OC)c1OC the results were DT40 TDP1 CPT inconclusive, DT40 TDP1 no CPT inconclusive, RORg inh 0%, IL1B secr inh -22, ELG1 DNA repair inconclusive and VP16 counter 3%.
Screening CCCCNC(=O)C1CCC(Cn2c(=O)c3sccc3n(Cc3ccccc3)c2=O)CC1 (stereo not given) returned DT40 TDP1 CPT 0% and DT40 TDP1 no CPT 4%.
COc1ccccc1C(=O)c1cc2ccc(O)cc2oc1=O was read as DT40 TDP1 CPT -16%, DT40 TDP1 no CPT 3%, RORg inh 20µM*, IL1B secr inh 13, ELG1 DNA repair inconclusive and VP16 counter 10%.
For Cc1ccc(-n2ncc(C(=O)NC3CCN(Cc4ccccc4)CC3)c2C2CCN(C(=O)OC(C)(C)C)CC2)cc1C the results were DT40 TDP1 CPT 21µM* and DT40 TDP1 no CPT 15µM*.
Screening COCCCNC(=O)CCCCn1c(=O)c2ccccc2n(CC(=O)Nc2ccc(C)cc2C)c1=O returned DT40 TDP1 CPT -3% and DT40 TDP1 no CPT 0%.
For N[C@@H](Cc1cnc[nH]1)C(=O)Nc1ccc2ccccc2c1 the results were DT40 TDP1 CPT 18%, DT40 TDP1 no CPT -8% and IL1B secr inh -8.
COc1ccccc1/C=C/c1nc2ccccc2[nH]1 was read as DT40 TDP1 CPT inconclusive and DT40 TDP1 no CPT 14µM*.
Screening Cc1nc(-c2ccc(Cl)cc2)sc1CCNC(=O)C(=O)Nc1ccccc1C#N returned DT40 TDP1 CPT -15% and DT40 TDP1 no CPT -26%.
For Cc1ccc(Nc2nc(-c3ccncc3)cs2)cc1 the results were DT40 TDP1 CPT inconclusive, DT40 TDP1 no CPT inconclusive, RORg inh -25%, IL1B secr inh -4, ELG1 DNA repair inconclusive and VP16 counter -16%.
Screening O=S(=O)(NCCc1csc2nc(-c3ccc(Cl)cc3)nn12)c1cccs1 returned DT40 TDP1 CPT 18µM* and DT40 TDP1 no CPT 15µM*.
For C[C@H]1CCCCO[C@H](CN(C)C(=O)Nc2ccc(F)cc2)[C@@H](C)CN([C@@H](C)CO)C(=O)c2cc(NC(=O)Nc3ccc4c(c3)OCO4)ccc2O1 the results were DT40 TDP1 CPT 21µM*, DT40 TDP1 no CPT inconclusive and IL1B secr inh -17.
`O=[N+]([O-])c1ccc(C=Nc2cccc3ccccc23)s1` gave DT40 TDP1 CPT 21µM*, DT40 TDP1 no CPT 21µM*, RORg inh inconclusive, IL1B secr inh -97*, ELG1 DNA repair 1% and VP16 counter inconclusive.
Screening CCCCOC(=O)c1ccc(NC(=S)NC(=O)c2c(Cl)cnn2CC)cc1 returned DT40 TDP1 CPT inconclusive, DT40 TDP1 no CPT inconclusive, RORg inh 7.1µM*, IL1B secr inh 77, ELG1 DNA repair 4% and VP16 counter 18µM*.
For O=C(NC1CCN(Cc2ccccc2)CC1)C1CCN(S(=O)(=O)c2cccc3cccnc23)CC1 the results were DT40 TDP1 CPT 18µM*, DT40 TDP1 no CPT 15µM*, RORg inh inconclusive, IL1B secr inh 30, ELG1 DNA repair inconclusive and VP16 counter -24%.
